Results on one molecule are retold here after PubChem BioAssay (EPA / NIEHS).

Experiment [1] in a line: CCTE_Mundy_HCI_Cortical_NOG_NeuriteLength: CCTE's Neurite Outgrowth Assay in rat cortical cells for Neurite Length, Mundy Lab (AID 2284213).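 Note: neurites imaged about 48 to 50 h after chemical exposure began.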 The method, boiled down: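 Neurite length was read by high-content imaging of βIII-tubulin-labelled neurites in rat primary cortical cultures. Activity was fitted relative to DMSO.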
Experiment [2] is described as follows: CCTE_Mundy_HCI_Cortical_Synap_Neur_Matur_NeuriteLength: CCTE's Synaptogenesis and Neurite Maturation Assay in rat cortical cells for Neurite Length, Mundy Lab (AID 2284214). The method, boiled down:
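Rat cortical neurons, AraC at DIV 5; compound + media change DIV 7, end DIV 12 (288.33 h). Fix, MAP2/synaptophysin/Hoechst immunostain, automated HCI of neurite length vs DMSO.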

The nature of experiment [3]: CCTE_Mundy_HCI_Cortical_Synap_Neur_Matur_SynapseCount: CCTE's Synaptogenesis and Neurite Maturation Assay in rat cortical cells for Synapse Count, Mundy Lab (AID 2284218). The method, boiled down:
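Primary rat cortical culture; AraC DIV 5 to arrest glia; compound + media change DIV 7; terminated DIV 12. PFA/Hoechst fix, anti-MAP2 + anti-synaptophysin immunostain; HCI synapse count/neuron; DMSO = baseline.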

Experiment [4] in a line: CCTE_Mundy_HCI_Cortical_Synap_Neur_Matur_NeuriteCount: CCTE's Synaptogenesis and Neurite Maturation Assay in rat cortical cells for Neurite Count, Mundy Lab (AID 2284222). The method, boiled down: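 Chemical exposure runs DIV 7–12 in rat cortical cultures, glia suppressed by AraC at DIV 5; measurement is at DIV 12. Imaging-derived neurite counts are fitted against DMSO baseline.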

Experiment [5] can be described thus: CCTE_Mundy_HCI_Cortical_Synap_Neur_Matur_CellBodySpotCount: CCTE's Synaptogenesis and Neurite Maturation Assay in rat cortical cells for Cell Body Spot Count, Mundy Lab (AID 2284223). The method, boiled down: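 Read-out: cell body-associated synaptophysin puncta per neuron, imaged after MAP2, synaptophysin and Hoechst staining. Rat cortical cells, AraC DIV 5, chemical dosing DIV 7, fixation DIV 12. Activity fitted in positive direction relative to DMSO baseline.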

Experiment [6] is described as follows: UKN4_HCS_LUHMES_cell_viability: Viability Assessment in the University of Konstanz (UKN) Leist Lab Neurite Outgrowth Assay in human LUHMES cells (UKN4) (AID 2284232). The method, boiled down: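 Fluorescence intensity from high-content imaging of Hoechst H-33342/calcein-AM-stained cells served as the viability read-out. Human LUHMES precursors were differentiated 2 days, replated and treated 24 h; curves were fitted bidirectionally against DMSO.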

Experiment [7] in a line: UKN2_HCS_IMR90_cell_viability: Viability Assessment in the University of Konstanz (UKN) Leist Lab Neural Crest Cell Migration Assay in human induced IMR90 Pluripotent Stem Cells (UKN2) (AID 2284233).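 Note: viability of neural crest cells differentiated from IMR90 iPSC measured by calcein-AM fluorescence imaging; cells exposed to compound for 24 h after a 24 h migration phase.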 The method, boiled down:
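Human IMR90-derived neural crest cells were allowed to migrate for 24 h into a cell-free zone, then exposed to test chemicals for 24 h. Calcein-AM and Hoechst staining with high-content imaging gave viability, analysed against DMSO baseline.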

Experiment [8] in a line: CCTE_Mundy_HCI_Cortical_NOG_NeuronCount: CCTE's Neurite Outgrowth Assay in rat cortical cells for Neuron Count, Mundy Lab (AID 2284236; active = hit-call score of the fitted dose curve at least 0.9, where 1 is the maximum;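 note: neurons counted by imaging betaIII-tubulin and Hoechst stained cortical cells; cells exposed to compound for about 48 hours before fixation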). The method, boiled down: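 Read-out: neuron number by high-content imaging of betaIII-tubulin (Alexa Fluor-488) and Hoechst-labelled rat primary cortical cells.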
A short description of experiment [9]: CCTE_Mundy_HCI_Cortical_NOG_BPCount: CCTE's Neurite Outgrowth Assay in rat cortical cells for Branch Point Count, Mundy Lab (AID 2284237).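 Note: branch points counted about two days after chemical exposure.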 The method, boiled down: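 Measured 50.33 h after dosing, this morphology endpoint uses rat primary cortical cultures labelled for betaIII-tubulin. Branch points are quantified by high-content imaging, with DMSO as negative control and baseline.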

Experiment [10] can be described thus: CCTE_Mundy_HCI_hNP1_Casp3_7: CCTE's Caspase-Glo 3/7 Assay in human neuroprogenitor cells for Apoptosis, Mundy Lab (AID 2284240). The method, boiled down:
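Apoptosis is scored by activated caspase-3/7 luminescence in WA09-derived neural progenitor cells, measured 26.5 h after chemical dosing. Values represent gain of signal relative to DMSO vehicle.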

A short description of experiment [11]: CCTE_Mundy_HCI_hNP1_CellTiter: CCTE's Cell Titer-Glo 2 Assay in human neuroprogenitor cells for Viability, Mundy Lab (AID 2284241; active = hit-call score of the fitted dose curve at least 0.9, where 1 is the maximum). The method, boiled down:
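Human neural progenitor cells (hNP1, WA09-derived) were plated on poly-L-ornithine/laminin and grown 40 to 44 hours at 37 °C, 5% CO2 before chemical addition. Twenty-four hours later, ATP was measured by CellTiter-Glo luminescence; loss of signal versus DMSO indicates reduced viability.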
On the technique in general: ATP-based viability assays read luminescence as a measure of living cells.

Experiment [12] is described as follows: CCTE_Mundy_HCI_Cortical_Synap_Neur_Matur_NeuronCount: CCTE's Synaptogenesis and Neurite Maturation Assay in rat cortical cells for Neuron Count, Mundy Lab (AID 2284242; active = hit-call score of the fitted dose curve at least 0.9, where 1 is the maximum;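 note: hits reduce neuron count versus DMSO baseline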). The method, boiled down:
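Neuron number was scored by automated high-content imaging of Hoechst- and MAP2-labelled rat primary cortical cells. Glial growth was arrested with AraC at DIV 5, compounds were applied from DIV 7, and cultures ended at DIV 12.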

Read-out in experiment [13]: Monokine induced gamma interferon (MIG), CXCL9 (gene 4283)
Put plainly: BSK_KF3CT_MIG: BioMAP Diversity Plus: KF3CT Assay for Monokine induced gamma interferon (MIG) Biomarker Activity (AID 2284248). The following applies: primary human keratinocytes with fibroblasts. The method, boiled down:
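ELISA read-out of MIG after 24 h chemical exposure of human skin primary co-culture (keratinocytes, foreskin fibroblasts). Gain of signal relative to DMSO negative control was analysed.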

Read-out in experiment [14]: Collagen I, COL1A1 (gene 1277)
As to the kind of experiment: BSK_hDFCGF_CollagenI: BioMAP Diversity Plus: hDFCGF Assay for Collagen I Biomarker Activity (AID 2284250). The following applies: primary human foreskin fibroblasts. The method, boiled down: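 Human skin primary fibroblasts dosed with test chemical, harvested at 24 h, Collagen I quantified by ELISA; parallel SRB staining (0.1% SRB after 10% TCA fixation, 560 nm) tracked cytotoxicity.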

Read-out in experiment [15]: Interferon-inducible T-cell alpha chemoattractant (ITAC), CXCL11 (gene 6373)
Put plainly: BSK_hDFCGF_ITAC: BioMAP Diversity Plus: hDFCGF Assay for Interferon-inducible T-cell alpha chemoattractant (ITAC) Biomarker Activity (AID 2284251). The following applies: primary human foreskin fibroblasts. The method, boiled down:
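Fibroblasts (human foreskin, primary) are treated with chemical, cultured 24 h, then assayed for I-TAC by ELISA. Overt toxicity is checked in parallel cultures by sulforhodamine B staining of total protein at the same time point.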

Read-out in experiment [16]: Plasminogen activator inhibitor-1 (PAI1), SERPINE1 (gene 5054)
As to the kind of experiment: BSK_KF3CT_PAI1: BioMAP Diversity Plus: KF3CT Assay for Plasminogen activator inhibitor-1 (PAI1) Biomarker Activity (AID 2284252). The following applies: primary human keratinocytes with fibroblasts. The method, boiled down:
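ELISA read-out of PAI-1 taken 24 h after chemical treatment of a human skin primary co-culture of keratinocytes and foreskin fibroblasts. Increases over DMSO-treated wells defined activity.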

Read-out in experiment [17]: Interleukin-8 (IL8), CXCL8 (gene 3576)
As to the kind of experiment: BSK_KF3CT_IL8: BioMAP Diversity Plus: KF3CT Assay for Interleukin-8 (IL8) Biomarker Activity (AID 2284254). The following applies: primary human keratinocytes with fibroblasts. The method, boiled down:
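IL-8 read-out: ELISA, 24 h post-dose, human skin primary co-culture (keratinocytes + foreskin fibroblasts). DMSO = baseline; positive-direction fit.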

Read-out in experiment [18]: Intercellular Adhesion Molecule 1 (ICAM1), ICAM1 (gene 3383)
As to the kind of experiment: BSK_BE3C_ICAM1: BioMAP Diversity Plus: BE3C Assay for Intercellular Adhesion Molecule 1 (ICAM1) Biomarker Activity (AID 2284278).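 Note: cell-surface ICAM-1 protein level quantified by ELISA.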 The following applies: primary human bronchial epithelial cells. The method, boiled down: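 Human primary bronchial epithelial cultures; compound added; 24 h incubation; cell-surface ICAM-1 measured by ELISA; signal increase fitted relative to DMSO negative control.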

Read-out in experiment [19]: Interferon-inducible T-cell alpha chemoattractant (ITAC), CXCL11 (gene 6373)
As to the kind of experiment: BSK_BE3C_ITAC: BioMAP Diversity Plus: BE3C Assay for Interferon-inducible T-cell alpha chemoattractant (ITAC) Biomarker Activity (AID 2284279). The following applies: primary human bronchial epithelial cells. The method, boiled down: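 BE3C cells (human primary bronchial epithelium), 24 h compound exposure, I-TAC by ELISA, DMSO = negative control/baseline, positive fitting direction.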

Read-out in experiment [20]: Interleukin-8 (IL8), CXCL8 (gene 3576)
Put plainly: BSK_BE3C_IL8: BioMAP Diversity Plus: BE3C Assay for Interleukin-8 (IL8) Biomarker Activity (AID 2284280). The following applies: primary human bronchial epithelial cells. The method, boiled down:
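IL-8 signal gain, normalised to DMSO vehicle, was scored after a 24 h chemical exposure of primary human bronchial epithelial cells, with detection by ELISA.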

Read-out in experiment [21]: Epidermal growth factor receptor (EGFR), EGFR (gene 1956)
As to the kind of experiment: BSK_BE3C_EGFR: BioMAP Diversity Plus: BE3C Assay for Epidermal growth factor receptor (EGFR) Biomarker Activity (AID 2284281). The following applies: primary human bronchial epithelial cells. The method, boiled down: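 Compound is added to human bronchial epithelial cells, cells incubate 24 h, then EGFR is detected by ELISA. Values reflect positive-direction fitting relative to DMSO.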

“And” between values parts separate entries of the source, which are not always exact repeats. Equal entries are not always repeated. Records with an inconclusive call do not appear. Where a structure was tested more than once in an assay, its records may differ in their call. The source made the active and inactive calls. Rule for the calls, unless noted: active = hit-call score of the fitted dose curve at least 0.9, where 1 is the maximum; inactive = score below 0.9.

Usually AC50 stands for the concentration giving half of the maximal activity seen. Consider `[Cd+2].[Cl-].[Cl-]`, for which the AC50 in [1] is 12.4 µM (active); in experiment [2], 1.46 µM (active); in experiment [3], 1.25 µM (active); in [4], 2.71 µM (active); in experiment [5], 6.06 µM (active); in experiment [6], 8.98 µM (active). For the same molecule, the AC50 was 4.14 µM (active) in [7]; 9.84 µM (active) in experiment [8]; 18.9 µM (active) in [9]; 0.728 µM (active) in experiment [12]; 33.6 µM (active) and 36.8 µM (active) in experiment [13]; 1.42 µM (active) and 465 nM (active) in [14]. The AC50 was 10 µM (active) and 7.2 µM (active) in experiment [15]; 34.5 µM (active) and 29.9 µM (active) in experiment [16]; 26.8 µM (active) in experiment [17]; 28.9 µM (active) and 31.5 µM (active) in experiment [19]; 0.0538 µM (active) in experiment [20]; 31.6 µM (active) and 12.3 µM (active) in [21]. Further, the result in experiment [10], in experiment [11], in experiment [17], in experiment [18] and in experiment [20] was inactive.
